Compounds with a hit are over-represented: about 22% of the library has one in this group of screens.
CYP2C9 activ – activators of human CYP2C9. P11712. recombinant CYP2C9, luciferin-H conversion, luminescence; stronger effect = higher value; factor 1 = untreated enzyme, 0 = blocked. activation factor at 5 µM. 1.4% of 96,000 active. AID 1024;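 active = activation factor of 2 or more for CYP2C9 at a 5 µM dose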;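 also: 0 = sulfaphenazole-blocked wells and 1 = vehicle-only wells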
E-sel TNF inh – blocks E-selectin expression induced by TNF alpha; HUVEC TNFa-induced E-selectin immunofluorescence, high content; inhibition, % at 2 µM; 0.71% of 120,000 active;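 active = inhibition above the batch mean plus 3 SD, and confirmed as a hit on visual image review, cut at about 43% in these data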;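 also: 0% = TNF-stimulated DMSO wells and 100% = unstimulated control wells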
F-actin modifier – modifiers of cytoskeleton assembly; AID 836; 0.18% of 91,000 active; HUVEC TNFa F-actin phalloidin imaging, high content; inhibition, % at 2 µM;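 active = inhibition above the batch mean plus 3 SD and confirmed as a hit by visual image inspection, cut at about 30% in these data, passing the limit was not always enough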
CYP2C9 inhib – inhibitors of human CYP2C9; P11712; CYP2C9 Supersomes, luciferin-H conversion, luminescence; inhibition, % at 5 µM; 20% of 96,000 active; AID 777;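 active = blocking of liver enzyme CYP2C9 beyond about 50% at 5 µM, limit read from the data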
CYP2C19 inhib – human CYP2C19 inhibition | P33261 | CYP2C19 Supersomes, luciferin-H EGE luminescence, 30 min | inhibition, % at 5 µM | 21% of 96,000 active;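 active = CYP2C19 inhibition above a set limit at 5 µM in the primary screen, cut at about 50% in these data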;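 also: plate controls were negative control wells for no effect and 2.5 mM tranylcypromine positive control for full effect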
Target sequence (P33261 whole entry, looked up): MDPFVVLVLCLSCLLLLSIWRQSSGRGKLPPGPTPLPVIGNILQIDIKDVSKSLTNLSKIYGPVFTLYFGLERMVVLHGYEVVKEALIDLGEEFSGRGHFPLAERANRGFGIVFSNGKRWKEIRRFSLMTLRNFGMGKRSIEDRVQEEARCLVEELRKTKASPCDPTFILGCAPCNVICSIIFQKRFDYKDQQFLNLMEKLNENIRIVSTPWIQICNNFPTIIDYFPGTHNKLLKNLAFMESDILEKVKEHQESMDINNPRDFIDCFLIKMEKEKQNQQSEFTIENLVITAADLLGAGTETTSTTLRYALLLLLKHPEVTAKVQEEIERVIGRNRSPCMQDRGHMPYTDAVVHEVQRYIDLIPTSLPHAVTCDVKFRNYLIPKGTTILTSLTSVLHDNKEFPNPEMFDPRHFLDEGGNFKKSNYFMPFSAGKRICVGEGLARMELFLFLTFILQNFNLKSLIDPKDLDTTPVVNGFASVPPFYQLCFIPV
CYP2C19 activ – cytochrome P450 2C19 (human) activation. P33261. recombinant CYP2C19, luciferin-H EGE luminescence; stronger effect = higher value; 0 = fully inhibited enzyme, 1 = untreated enzyme. activation factor at 5 µM. 96,000 tested, under 10 active;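 active = activation factor of at least 2 at 5 µM in the primary screen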;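 also: 0 = wells with 2.5 mM tranylcypromine and 1 = vehicle-only wells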
* hit, by the source's call.

Cc1ccc(-c2noc(CSc3nnc(Cc4cccs4)n3-c3ccccc3)n2)cc1 was read as CYP2C9 activ 0.5, F-actin modifier -3.5, CYP2C9 inhib 49.0, CYP2C19 inhib 71.6* and CYP2C19 activ 0.3.
O=C(c1c(F)cccc1F)N1CCN(c2ncccn2)CC1 was read as CYP2C9 activ 0.3, E-sel TNF inh 0.4, F-actin modifier -0.6, CYP2C9 inhib 65.3*, CYP2C19 inhib 23.0 and CYP2C19 activ 0.8.
Screening COc1cc(/C=C(/C#N)c2nc3ccccc3[nH]2)ccc1Oc1ncccc1[N+](=O)[O-] returned CYP2C9 activ 0.3, E-sel TNF inh -29.0, CYP2C9 inhib 66.0*, CYP2C19 inhib 62.4* and CYP2C19 activ 0.4.
For CCOC(=O)c1sc2nc(CC(=O)OC)nc(NCc3ccco3)c2c1C the results were CYP2C9 activ 0.2, E-sel TNF inh -1.8, F-actin modifier -6.3, CYP2C9 inhib 84.3*, CYP2C19 inhib 61.0* and CYP2C19 activ 0.4.
Screening O=C(Nc1nnc(COc2ccccc2)s1)C1CCN(S(=O)(=O)c2ccc(Cl)cc2)CC1 returned CYP2C9 activ 0.9, F-actin modifier 6.7, CYP2C9 inhib 7.2, CYP2C19 inhib 0.1 and CYP2C19 activ 1.
CC1CCCN(C/C(O)=C(\C#N)c2nc3ccccc3[nH]2)C1 (configuration not stated) was read as CYP2C9 activ 1, E-sel TNF inh -3.9, F-actin modifier 10.0, CYP2C9 inhib -0.8, CYP2C19 inhib 0.1 and CYP2C19 activ 1.
For Cc1cc(C)n(C(=O)c2ccc(C)c(S(=O)(=O)N3CCCCC3)c2)n1 the results were CYP2C9 activ 0.1, E-sel TNF inh 4.9, CYP2C9 inhib 90.8*, CYP2C19 inhib 91.2* and CYP2C19 activ 0.1.
O=S(=O)(c1ccc(Cl)cc1)c1snnc1-c1ccccc1 was read as CYP2C9 activ 0.7, E-sel TNF inh 5.5, F-actin modifier -8.8, CYP2C9 inhib 28.8, CYP2C19 inhib 89.5* and CYP2C19 activ 0.1.
Screening COc1cccc(OCC(O)CN(CCO)Cc2ccccc2)c1 (configuration not stated) returned CYP2C9 activ 0.7, E-sel TNF inh 6.6, F-actin modifier 10.8, CYP2C9 inhib 28.9, CYP2C19 inhib 25.3 and CYP2C19 activ 0.7.
Cn1cccc1C(=O)c1ccc(Cl)cc1Cl was read as CYP2C9 activ 0.8, E-sel TNF inh -10.6, F-actin modifier 19.3, CYP2C9 inhib 17.4, CYP2C19 inhib 13.0 and CYP2C19 activ 0.9.
For COC(=O)NCc1ccc2c(c1)OCO2 the results were CYP2C9 activ 1.2, E-sel TNF inh -35.0, F-actin modifier 8.8, CYP2C9 inhib -15.2, CYP2C19 inhib -2.3 and CYP2C19 activ 1.
Screening CCCCn1c(N)c(NCc2ccccc2)c(=O)[nH]c1=O returned E-sel TNF inh -25.6.
Cc1ccc(C(C)C)c(OCc2ccc(C(=O)N/N=C/c3ccc(O)cc3O)cc2)c1 was read as E-sel TNF inh 26.9.
For O=C(CCS(=O)(=O)c1ccc(Br)cc1)N1CCN(c2ccccc2Cl)CC1 the results were CYP2C9 activ 1, E-sel TNF inh 13.2, F-actin modifier 9.2, CYP2C9 inhib -2.2, CYP2C19 inhib 71.4* and CYP2C19 activ 0.3.
For Cc1ccccc1S(=O)(=O)Cc1ccc(C(=O)N2CCN(c3ncccn3)CC2)o1 the results were CYP2C9 activ 0.2, E-sel TNF inh -48.3, CYP2C9 inhib 84.1*, CYP2C19 inhib 92.4* and CYP2C19 activ 0.1.
Screening COC(=O)[C@@]1(Cc2ccc(F)cc2)[C@H]2c3cc(C(=O)N(C)C)n(CCSCCO)c3C[C@H]2CN1C(=O)c1ccccc1 returned E-sel TNF inh -20.0.
For COc1ccccc1C(OC(=O)c1cccs1)C(=O)NCc1ccco1 (configuration not stated) the results were CYP2C9 activ 0.6, E-sel TNF inh 10.3, F-actin modifier -10.4, CYP2C9 inhib 40.1, CYP2C19 inhib 58.4* and CYP2C19 activ 0.4.
For NC(=O)C1CC(=O)N(c2ccc(OCc3ccccc3Cl)cc2)C1 (configuration not stated) the results were E-sel TNF inh -25.8.
`COc1ccc(OC)c(NC(=O)CSc2nc(C)cs2)c1` gave CYP2C9 activ 0.5, E-sel TNF inh -22.0, F-actin modifier -44.8, CYP2C9 inhib 53.8*, CYP2C19 inhib 84.1* and CYP2C19 activ 0.2.
Cc1noc(/C=C/N(C)C)c1S(=O)(=O)N1CCCC(C(=O)N2CCCCC2)C1 (configuration not stated) was read as CYP2C9 activ 0.4, F-actin modifier -0.1, CYP2C9 inhib 57.7*, CYP2C19 inhib 3.1 and CYP2C19 activ 1.
COc1ccc(NC(=O)C2C(=O)N(C)C3(C)CC2c2ccccc2O3)cc1 (configuration not stated) was read as CYP2C9 activ 0.9, F-actin modifier -15.8, CYP2C9 inhib 14.4, CYP2C19 inhib 2.2 and CYP2C19 activ 1.
For Cc1csc(NC(=O)CSc2ncnc3c2cnn3-c2ccccc2Cl)n1 the results were CYP2C9 activ 0.1, E-sel TNF inh 8.2, F-actin modifier 1.8, CYP2C9 inhib 90.0*, CYP2C19 inhib 89.5* and CYP2C19 activ 0.1.
CCOC(=O)C1CCN(S(=O)(=O)c2cccc3nonc23)CC1 was read as CYP2C9 activ 0.1, E-sel TNF inh -43.9, CYP2C9 inhib 87.6*, CYP2C19 inhib 72.3* and CYP2C19 activ 0.3.
For COc1ccc(CC(=O)Nc2c3c(nn2C(C)(C)C)CS(=O)C3)cc1 (configuration not stated) the results were CYP2C9 activ 0.9, F-actin modifier 3.9, CYP2C9 inhib 14.4, CYP2C19 inhib 16.9 and CYP2C19 activ 0.8.
For N#Cc1nc(-c2ccc(Cl)cc2)oc1NCc1ccco1 the results were CYP2C9 activ 0.1, E-sel TNF inh -11.4, F-actin modifier -3.9, CYP2C9 inhib 85.4*, CYP2C19 inhib 14.4 and CYP2C19 activ 0.9.
Screening Cc1c(N(C)C(=O)c2ccccc2F)c(=O)n(-c2ccccc2)n1C returned CYP2C9 activ 1.1, E-sel TNF inh 30.6, F-actin modifier -18.0, CYP2C9 inhib -5.4, CYP2C19 inhib 4.0 and CYP2C19 activ 1.
For CN(C(=O)Cn1nnc(-c2cccc(C(F)(F)F)c2)n1)C1CCCCC1 the results were CYP2C9 activ 1.8, E-sel TNF inh 14.2, F-actin modifier 13.0, CYP2C9 inhib -78.8, CYP2C19 inhib 9.3 and CYP2C19 activ 0.9.

Source: PubChem BioAssay (several laboratories)
